Measurements published in the supplement of paper PMC10338343.
± gives the standard deviation.

Experiments:
[1] = test system: MILI (PIWIL2) piRISC loaded with L1MC piRNA (26 nt); assay: pre-steady-state target cleavage rate (min^-1); guide: L1MC piRNA 5'p-UAACUAAAUACUAUGCAAGCUGUAGG; higher = faster piRNA-guided slicing of the target
How it was run: (§1)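 A transcribed, DNA-blocked target RNA library (0.1 nM) and 1 nM active affinity-purified piRISC bearing one synthetic guide were incubated in HEPES–potassium acetate buffer at 33 °C for 0–8 or 0–960 min, either with or without 500 nM GTSF1 partner protein. Uncleaved targets were sequenced, normalised to depth and to weakly complementary targets, and pooled over three trials, with k3 capped at 0.0001 min^-1. The pre-steady-state cleavage rate was derived with a burst-and-steady-state fit.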

[2] = test system: EfPiwi piRISC loaded with L1MC piRNA (26 nt); assay: pre-steady-state target cleavage rate (min^-1); auxiliary factor: 500 nM Ephydatia muelleri Gtsf1; guide: L1MC piRNA 5'p-UAACUAAAUACUAUGCAAGCUGUAGG; MIWI and MILI are mouse PIWI proteins and EfPiwi is from a freshwater sponge; tags in brackets are library labels; higher = faster piRNA-guided slicing of the target
How it was run: as §1

[3] = auxiliary factor: 500 nM mouse GTSF1
[4] = auxiliary factor: none (no GTSF1)

## UCCUCCUUCAGCAUGCAUAGUAUUUAGUUA
[1]; [3]
  pre-steady-state target cleavage rate: 0.265 ± 0.017
[1]; [4]
  pre-steady-state target cleavage rate: 0.00701 ± 0.0018
[2]
  pre-steady-state target cleavage rate: 0.0621 ± 0.018

## UCCUGGAACAGCUUGCAUAAGUAUUUAGUUA
[1]; [3]
  pre-steady-state target cleavage rate: 0.00757 ± 0.004
[2]
  pre-steady-state target cleavage rate: 0.00284 ± 0.0024

## UCCUCGUACAGCUUGCAUAGAAUUUAGUUA
[1]; [3]
  pre-steady-state target cleavage rate: 0.0473 ± 0.0079
[2]
  pre-steady-state target cleavage rate: 0.00771 ± 0.0018

## UCCUCCUACAGCUUGCAUAGUAUUAAGUAA
[1]; [3]
  pre-steady-state target cleavage rate: 0.17 ± 0.037
[2]
  pre-steady-state target cleavage rate: 0.00642 ± 0.0035

## UCCUGCUACAGAUUGCAUAGUAUUUAGUUA
[1]; [3]
  pre-steady-state target cleavage rate: 0.299 ± 0.015
[1]; [4]
  pre-steady-state target cleavage rate: 0.0107 ± 0.0034
[2]
  pre-steady-state target cleavage rate: 0.0138 ± 0.0034

## UCCUGGAUCAGCUUGGAUAGUAAUUAGUUA
[1]; [3]
  pre-steady-state target cleavage rate: 0.167 ± 0.018
[1]; [4]
  pre-steady-state target cleavage rate: 0.00352 ± 0.0023
[2]
  pre-steady-state target cleavage rate: 0.00256 ± 0.0025

## UCCUGGAACAGCUUGCAUAGUAUUUAGUAA
[1]; [3]
  pre-steady-state target cleavage rate: 0.247 ± 0.021
[1]; [4]
  pre-steady-state target cleavage rate: 0.00459 ± 0.002
[2]
  pre-steady-state target cleavage rate: 0.00976 ± 0.0038

## UCCUCCAACAGCUUGCAAAGUAUUUAGUUA
[1]; [3]
  pre-steady-state target cleavage rate: 0.155 ± 0.01
[1]; [4]
  pre-steady-state target cleavage rate: 0.00656 ± 0.0019
[2]
  pre-steady-state target cleavage rate: 0.0132 ± 0.0038

## UCCUGGAUCUCGUUGCAUAGUAUUUAGUUA
[1]; [3]
  pre-steady-state target cleavage rate: 0.198 ± 0.019
[1]; [4]
  pre-steady-state target cleavage rate: 0.00544 ± 0.0024
[2]
  pre-steady-state target cleavage rate: 0.0466 ± 0.011

## UCCUGGAUGAGCUAGCAUAGUAAUUAGUUA
[1]; [3]
  pre-steady-state target cleavage rate: 0.131 ± 0.018
[1]; [4]
  pre-steady-state target cleavage rate: 0.00472 ± 0.0025
[2]
  pre-steady-state target cleavage rate: 0.00293 ± 0.0021

## UCCUGCUACAGCUUGCAUAGUAUUUUGAUA
[1]; [3]
  pre-steady-state target cleavage rate: 0.142 ± 0.037
[2]
  pre-steady-state target cleavage rate: 0.00307 ± 0.0023

## UCCUGGAUCAGCUUGCAAAGUUUUUAGUUA
[1]; [3]
  pre-steady-state target cleavage rate: 0.00906 ± 0.0052
[1]; [4]
  pre-steady-state target cleavage rate: 0.0042 ± 0.0022
[2]
  pre-steady-state target cleavage rate: 0.00491 ± 0.0036

## UCCUGGAUGUGCUUGCAUAGUAGUUAGUUA
[1]; [3]
  pre-steady-state target cleavage rate: 0.0647 ± 0.01
[1]; [4]
  pre-steady-state target cleavage rate: 0.0055 ± 0.0027
[2]
  pre-steady-state target cleavage rate: 0.0116 ± 0.0041

## UCCUGGAACAGGUUGCAUAGUAUAUAGUUA
[1]; [3]
  pre-steady-state target cleavage rate: 0.211 ± 0.023
[1]; [4]
  pre-steady-state target cleavage rate: 0.00891 ± 0.0023
[2]
  pre-steady-state target cleavage rate: 0.0101 ± 0.0045

## UCCUGCUACAGCUUACAUAGUAUUUAGUUA
[1]; [3]
  pre-steady-state target cleavage rate: 0.274 ± 0.026
[1]; [4]
  pre-steady-state target cleavage rate: 0.00609 ± 0.0025
[2]
  pre-steady-state target cleavage rate: 0.0151 ± 0.0038

## UCCUGGAACGAGCUUGCAUAGUAUUUAGUUA
[1]; [3]
  pre-steady-state target cleavage rate: 0.239 ± 0.024
[1]; [4]
  pre-steady-state target cleavage rate: 0.00792 ± 0.0025
[2]
  pre-steady-state target cleavage rate: 0.00926 ± 0.0022

## UCCUGCUACAGCUUGCAUACGUAUUUAGUUA
[1]; [3]
  pre-steady-state target cleavage rate: 0.00697 ± 0.0042
[2]
  pre-steady-state target cleavage rate: 0.00225 ± 0.0022

## UCCUGGAUGUGCUUGCAUAGUAUUUACAAA
[1]; [3]
  pre-steady-state target cleavage rate: 0.00913 ± 0.0046
[2]
  pre-steady-state target cleavage rate: 0.00369 ± 0.0033

## UCCUGGAACAGCUUGCAUAGUAUUUAGUGUA
[1]; [3]
  pre-steady-state target cleavage rate: 0.231 ± 0.018
[1]; [4]
  pre-steady-state target cleavage rate: 0.00523 ± 0.0026
[2]
  pre-steady-state target cleavage rate: 0.00557 ± 0.0021

## UCCUCCUACAGCUUGCAAUGUAUUUAGUUA
[1]; [3]
  pre-steady-state target cleavage rate: 0.101 ± 0.015
[1]; [4]
  pre-steady-state target cleavage rate: 0.00693 ± 0.0023
[2]
  pre-steady-state target cleavage rate: 0.0107 ± 0.0042

## UCCUGGUAGAGCUUGCAUAGUAUUUAGAAA
[1]; [3]
  pre-steady-state target cleavage rate: 0.128 ± 0.028
[2]
  pre-steady-state target cleavage rate: 0.00392 ± 0.0022

## UCCUCCUACAGCUACGAUAGUAUUUAGUUA
[1]; [3]
  pre-steady-state target cleavage rate: 0.232 ± 0.015
[2]
  pre-steady-state target cleavage rate: 0.00503 ± 0.0031

## UCCUCCUACAGCUUGCAAAGUAUUUAGUAA
[1]; [3]
  pre-steady-state target cleavage rate: 0.142 ± 0.016
[1]; [4]
  pre-steady-state target cleavage rate: 0.00404 ± 0.0019
[2]
  pre-steady-state target cleavage rate: 0.00609 ± 0.0029

## UCCUGCUACACCUUGCAUAGUAUUUAGUAA
[1]; [3]
  pre-steady-state target cleavage rate: 0.192 ± 0.035
[1]; [4]
  pre-steady-state target cleavage rate: 0.00445 ± 0.0026
[2]
  pre-steady-state target cleavage rate: 0.00559 ± 0.0032

## UCCUGGUACAGCAUGCAUAGUAUUUAGUAA
[1]; [3]
  pre-steady-state target cleavage rate: 0.163 ± 0.02
[1]; [4]
  pre-steady-state target cleavage rate: 0.00467 ± 0.0031
[2]
  pre-steady-state target cleavage rate: 0.00753 ± 0.0032

## UCCUGGAACAGCUUGCUUUGUAUUUAGUUA
[1]; [3]
  pre-steady-state target cleavage rate: 0.182 ± 0.019
[1]; [4]
  pre-steady-state target cleavage rate: 0.0038 ± 0.0025
[2]
  pre-steady-state target cleavage rate: 0.00396 ± 0.0025

## UCCUCCUACAGCUUGCAUAGUAAAAAGUAA
[1]; [3]
  pre-steady-state target cleavage rate: 0.0657 ± 0.019
[2]
  pre-steady-state target cleavage rate: 0.00344 ± 0.0029

## UCCUGGAAGAGCUUGCAUAGAAUUUAGUUA
[1]; [3]
  pre-steady-state target cleavage rate: 0.0498 ± 0.011
[2]
  pre-steady-state target cleavage rate: 0.00403 ± 0.0018

## UCCUGGAUGUCGUUGCAUAGUAGUUUAGUUA
[1]; [3]
  pre-steady-state target cleavage rate: 0.0297 ± 0.0098
[1]; [4]
  pre-steady-state target cleavage rate: 0.0066 ± 0.0025
[2]
  pre-steady-state target cleavage rate: 0.0087 ± 0.005

## UCCUGGUACAGCUUGCAUAUUAUUUAGUUA
[1]; [3]
  pre-steady-state target cleavage rate: 0.0704 ± 0.01
[1]; [4]
  pre-steady-state target cleavage rate: 0.00385 ± 0.0027
[2]
  pre-steady-state target cleavage rate: 0.00464 ± 0.0037

## UCCUGGAUGAGCUUGUAUAGUAUUUAGUUA
[1]; [3]
  pre-steady-state target cleavage rate: 0.181 ± 0.015
[1]; [4]
  pre-steady-state target cleavage rate: 0.0088 ± 0.0033
[2]
  pre-steady-state target cleavage rate: 0.0538 ± 0.014

## UCCUCGAACAGCUUGCAUAGUAUUUAGUUA
[1]; [3]
  pre-steady-state target cleavage rate: 0.3 ± 0.017
[1]; [4]
  pre-steady-state target cleavage rate: 0.00922 ± 0.0026
[2]
  pre-steady-state target cleavage rate: 0.198 ± 0.038

## UCCUGGAUCAGCUUGCAUAGUAUUUAGUGUA
[1]; [3]
  pre-steady-state target cleavage rate: 0.271 ± 0.023
[1]; [4]
  pre-steady-state target cleavage rate: 0.00832 ± 0.0026
[2]
  pre-steady-state target cleavage rate: 0.0168 ± 0.0061

## UCCUGCUACAGCUAGCAUAGUAUAUAGUUA
[1]; [3]
  pre-steady-state target cleavage rate: 0.27 ± 0.03
[1]; [4]
  pre-steady-state target cleavage rate: 0.00448 ± 0.0023
[2]
  pre-steady-state target cleavage rate: 0.00485 ± 0.0017

## UCCUGCUACAGCUUGCAUAGUAGUUUAGUUA
[1]; [3]
  pre-steady-state target cleavage rate: 0.239 ± 0.032
[1]; [4]
  pre-steady-state target cleavage rate: 0.0034 ± 0.0024
[2]
  pre-steady-state target cleavage rate: 0.00695 ± 0.0028

## UCCUGGAUGAGCUUGCAUAGUAUUUACAUA
[1]; [3]
  pre-steady-state target cleavage rate: 0.0149 ± 0.0065
[2]
  pre-steady-state target cleavage rate: 0.00323 ± 0.0028

## UCCUGGAUGUCCUUGCAUAGUAUUUAAGUUA
[1]; [3]
  pre-steady-state target cleavage rate: 0.173 ± 0.023
[1]; [4]
  pre-steady-state target cleavage rate: 0.00879 ± 0.0027
[2]
  pre-steady-state target cleavage rate: 0.0217 ± 0.0093

## UCCUCCUACAGGCUUGCAUAGUAUUUAGUUA
[1]; [3]
  pre-steady-state target cleavage rate: 0.268 ± 0.019
[1]; [4]
  pre-steady-state target cleavage rate: 0.00802 ± 0.0025
[2]
  pre-steady-state target cleavage rate: 0.0234 ± 0.0078

## UCCUGGAUGUCCUUGCAUAGUAUUAUAGUUA
[1]; [3]
  pre-steady-state target cleavage rate: 0.122 ± 0.019
[2]
  pre-steady-state target cleavage rate: 0.00424 ± 0.0041

## UCCUGGAUCAGCUUGCAUAGUAUUUAGCUUA
[1]; [3]
  pre-steady-state target cleavage rate: 0.149 ± 0.021
[2]
  pre-steady-state target cleavage rate: 0.0068 ± 0.0026

## UCCUGGAACAGCUUGCAUAGUAUUUUGAUA
[1]; [3]
  pre-steady-state target cleavage rate: 0.0833 ± 0.019
[2]
  pre-steady-state target cleavage rate: 0.00265 ± 0.0024

## UCCUGGAUCAGCUUGCAUAGAAUUUAGAUA
[1]; [3]
  pre-steady-state target cleavage rate: 0.0147 ± 0.0059
[2]
  pre-steady-state target cleavage rate: 0.0036 ± 0.0019

## UCCUCCUACAGCAAGCAUAGUAUUUAGAAA
[1]; [3]
  pre-steady-state target cleavage rate: 0.217 ± 0.035
[2]
  pre-steady-state target cleavage rate: 0.00443 ± 0.0036

## UCCUGGUACAGCUUGCAUAGUAUUUUGAAA
[1]; [3]
  pre-steady-state target cleavage rate: 0.06 ± 0.022
[2]
  pre-steady-state target cleavage rate: 0.00282 ± 0.0028

## UCCUGGAACAGCUUGCAUAGUAUUAAGUAA
[1]; [3]
  pre-steady-state target cleavage rate: 0.0909 ± 0.024
[2]
  pre-steady-state target cleavage rate: 0.00572 ± 0.0023

## UCCUCCUACAGCUUGCAUAGUAAUUUCAAA
[1]; [3]
  pre-steady-state target cleavage rate: 0.182 ± 0.038
[2]
  pre-steady-state target cleavage rate: 0.00321 ± 0.0026

## UCCUGCAACAGCUUGCAUAGUAUUUACAAA
[1]; [3]
  pre-steady-state target cleavage rate: 0.232 ± 0.053
[2]
  pre-steady-state target cleavage rate: 0.00305 ± 0.0022

## UCCUGCUACAGCAUGCAUACUAUUUAGUUA
[1]; [3]
  pre-steady-state target cleavage rate: 0.148 ± 0.028
[2]
  pre-steady-state target cleavage rate: 0.00525 ± 0.0021

## UCCUGGUACAGCUUGCAUAGUAAUUUGUUA
[1]; [3]
  pre-steady-state target cleavage rate: 0.18 ± 0.05
[2]
  pre-steady-state target cleavage rate: 0.00282 ± 0.0025

## UCCUGGAUCAGGUUGCAUAGUAUUUAGAUA
[1]; [3]
  pre-steady-state target cleavage rate: 0.1 ± 0.023
[2]
  pre-steady-state target cleavage rate: 0.00381 ± 0.0026

## UCCUGCUACAGGUUGCAUAGUAUUUUCAAA
[1]; [3]
  pre-steady-state target cleavage rate: 0.0101 ± 0.0054
[2]
  pre-steady-state target cleavage rate: 0.00243 ± 0.0019
